For assay [1], the system named is PRMT1 (protein arginine N-methyltransferase 1). Nature of the assay: small molecules binding arginine methyltransferase PRMT1 – biochemical, small-molecule microarray, 635 nm fluorescence, primary screen (AID 1088).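 Further: binding of Prmt1 protein to compounds spotted on small-molecule microarray slides.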 The conditions noted are these: higher = more signal.
The nature of assay [2]: growth effects on S. cerevisiae YJM789 – YJM789 clinical isolate, OD600, 24 h, basal, primary screen (AID 1089).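 Further: growth of clinical yeast isolate S. cerevisiae YJM 789 seeded 1000 cells per well; test concentration not given here.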 The conditions noted are these: higher = more signal, called active from +8 up or from −8 down.
Assay [3] is described as follows: S. pombe growth modifiers, basal conditions – strain 972, OD600, 24 h, no modulator, primary screen (AID 1090).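 Further: basal condition with compound alone and no growth modifier present; test concentration not given here.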 The following applies: S. pombe 972 growth, higher = more signal, called active from +8 up or from −8 down.
The nature of assay [4]: budding yeast growth modifiers under rapamycin – strain BY4716, OD600, 96 h, primary screen (AID 1091). Further: test concentration not given here. The conditions noted are these: S. cerevisiae BY4716 + rapamycin, higher = more signal, called active from +8 up or from −8 down.
In assay [5] the target is Torsin-1A-interacting protein 2 (Homo sapiens) (UniProt Q8NFQ8). Put plainly: small molecules binding lysate-expressed LULL1 – cell lysate, human LULL1 lysate, 635/667 nm fluorescence, primary screen (AID 1092).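 Further: probe is lysate of COS7 cells overexpressing human LULL1; score merges per-feature 667 nm fluorescence with signal-to-noise.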 The conditions noted are these: small-molecule microarray, hLULL1 lysate binding, 635 nm fluorescence; higher = more signal.
Assay [6] can be described thus: optical density change of DRC41 E. coli – strain DRC41, OD650, 24 h, E. coli filamentation project, primary screen (AID 1093).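 Further: MC1000 strain lacking acrAB efflux and sulA so SOS filamentation is blocked; test concentration not given here.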 The conditions noted are these: E. coli DRC41 growth, higher = more signal, called active from +8 up or from −8 down.
Assay [7] in a line: probe aLefty2 binding to arrayed compounds – biochemical, biotinylated probe, 635/667 nm fluorescence, primary screen (AID 1094).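 Further: score merges spot fluorescence near 667 nm with spot signal-to-noise ratio.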 The following applies: small-molecule microarray, higher = more signal.
The subject of assay [8] is Noggin (protein binding on small-molecule microarray). Put plainly: small molecules binding Noggin protein – biochemical, 635/667 nm fluorescence, primary screen (AID 1095).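 Further: score merges 667 nm feature fluorescence with signal to noise over triplicate slides.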 The conditions noted are these: 635 nm fluorescence, higher = more signal.
In assay [9] the target is Neurogenic locus notch homolog protein 3 (Homo sapiens) (UniProt Q9UM47). Nature of the assay: small molecules binding NOTCH3 protein – biochemical, 635/667 nm fluorescence, primary screen (AID 1096). The conditions noted are these: small-molecule microarray, 635 nm fluorescence, higher = more signal.
A short description of assay [10]: probe aEGFR binding to arrayed compounds – biochemical, biotinylated probe, 635/667 nm fluorescence, primary screen (AID 1097).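 Further: probe is a biotinylated anti-EGFR antibody binding compounds printed on slides; score combines fluorescence near 667 nm and signal to noise of each spot.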 The conditions noted are these: small-molecule microarray, higher = more signal.
Assay [11] deals with Plasmodium falciparum Sir2 (PF13_0152, Sir2A). Nature of the assay: Plasmodium falciparum Sir2A binding compounds – biochemical, small-molecule microarray, 635 nm fluorescence, primary screen (AID 1098).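 Further: score merges spot fluorescence intensity with its signal-to-noise ratio.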 The following applies: fluorescence 635 nm, higher = more signal.
Assay [12] can be described thus: probe aDKK1 binding to arrayed compounds – biochemical, biotinylated probe, 635/667 nm fluorescence, primary screen (AID 1099).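 Further: score merges 667nm spot fluorescence with signal to noise across triplicate slides; reference of the scale not given here.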 The following applies: small-molecule microarray, higher = more signal.
Assay [13] is described as follows: probe aCHRDL2 binding to arrayed compounds – biochemical, biotinylated probe, 635/667 nm fluorescence, primary screen (AID 1100). The conditions noted are these: small-molecule microarray, higher = more signal.
The nature of assay [14]: change in splice reporter luminescence, either direction, cell-based, HEK293, spliceosome inhibition project, primary screen (AID 1101).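 Further: HEK293 cells carrying a splicing-competent luciferase reporter gene; test concentration not given here.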 The conditions noted are these: HEK293 splicing luciferase reporter, 24 h, higher = more signal, called active from +8 up or from −8 down.
The target of assay [15] is Fibroblast growth factor 10 (Homo sapiens) (UniProt O15520). Nature of the assay: compounds binding fibroblast growth factor 10 – biochemical, small-molecule microarray, 635 nm fluorescence, primary screen (AID 1102). The following applies: FGF10 binding, fluorescence 635 nm, higher = more signal.
Assay [16] has as its system glycogen synthase kinase-3 (GSK3A per assay name; protocol says GSK3B). Put plainly: compounds binding glycogen synthase kinase-3 – biochemical, small-molecule microarray, 635 nm fluorescence, GSK3A, primary screen (AID 1103). Further: the record names both GSK3A and GSK3B. The conditions noted are these: fluorescence 635 nm, higher = more signal.
The target of assay [17] is Epidermal growth factor receptor (Homo sapiens) (UniProt P00533). Nature of the assay: compounds binding epidermal growth factor receptor – biochemical, small-molecule microarray, 635 nm fluorescence, primary screen (AID 1104).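 Further: score merges 667 nm emission intensity with spot signal to noise over triplicate slides.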 The conditions noted are these: EGFR binding, higher = more signal.
Assay [18] deals with Follistatin-related protein 3 (Homo sapiens) (UniProt O95633). Put plainly: compounds binding follistatin-related protein 3 – biochemical, small-molecule microarray, 635 nm fluorescence, primary screen (AID 1105).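 Further: score merges emission near 667 nm and signal to noise per printed spot across three slides.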 The conditions noted are these: FSTL3 binding, higher = more signal.
Assay [19] concerns the target Dickkopf-related protein 1 (Homo sapiens) (UniProt O94907). Nature of the assay: small molecules binding DKK1 protein – biochemical, small-molecule microarray, 635 nm fluorescence scan, primary screen (AID 1106).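 Further: score merges emission near 667 nm with signal to noise over three replicate slides.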 The following applies: higher = more signal.
Assay [20] deals with Inhibin beta A chain (activin A). Nature of the assay: small molecules binding activin A – biochemical, small-molecule microarray, 635 nm fluorescence scan, primary screen (AID 1107).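 Further: mouse activin A protein probed at 4.33 µg/mL on printed slides; score merges bound-protein fluorescence near 667 nm with spot signal-to-noise.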 The following applies: INHBA, higher = more signal.

Calls of active or inactive are those of the source.

Chain of Neurogenic locus notch homolog protein 3 (Homo sapiens) (Q9UM47 whole entry, looked up): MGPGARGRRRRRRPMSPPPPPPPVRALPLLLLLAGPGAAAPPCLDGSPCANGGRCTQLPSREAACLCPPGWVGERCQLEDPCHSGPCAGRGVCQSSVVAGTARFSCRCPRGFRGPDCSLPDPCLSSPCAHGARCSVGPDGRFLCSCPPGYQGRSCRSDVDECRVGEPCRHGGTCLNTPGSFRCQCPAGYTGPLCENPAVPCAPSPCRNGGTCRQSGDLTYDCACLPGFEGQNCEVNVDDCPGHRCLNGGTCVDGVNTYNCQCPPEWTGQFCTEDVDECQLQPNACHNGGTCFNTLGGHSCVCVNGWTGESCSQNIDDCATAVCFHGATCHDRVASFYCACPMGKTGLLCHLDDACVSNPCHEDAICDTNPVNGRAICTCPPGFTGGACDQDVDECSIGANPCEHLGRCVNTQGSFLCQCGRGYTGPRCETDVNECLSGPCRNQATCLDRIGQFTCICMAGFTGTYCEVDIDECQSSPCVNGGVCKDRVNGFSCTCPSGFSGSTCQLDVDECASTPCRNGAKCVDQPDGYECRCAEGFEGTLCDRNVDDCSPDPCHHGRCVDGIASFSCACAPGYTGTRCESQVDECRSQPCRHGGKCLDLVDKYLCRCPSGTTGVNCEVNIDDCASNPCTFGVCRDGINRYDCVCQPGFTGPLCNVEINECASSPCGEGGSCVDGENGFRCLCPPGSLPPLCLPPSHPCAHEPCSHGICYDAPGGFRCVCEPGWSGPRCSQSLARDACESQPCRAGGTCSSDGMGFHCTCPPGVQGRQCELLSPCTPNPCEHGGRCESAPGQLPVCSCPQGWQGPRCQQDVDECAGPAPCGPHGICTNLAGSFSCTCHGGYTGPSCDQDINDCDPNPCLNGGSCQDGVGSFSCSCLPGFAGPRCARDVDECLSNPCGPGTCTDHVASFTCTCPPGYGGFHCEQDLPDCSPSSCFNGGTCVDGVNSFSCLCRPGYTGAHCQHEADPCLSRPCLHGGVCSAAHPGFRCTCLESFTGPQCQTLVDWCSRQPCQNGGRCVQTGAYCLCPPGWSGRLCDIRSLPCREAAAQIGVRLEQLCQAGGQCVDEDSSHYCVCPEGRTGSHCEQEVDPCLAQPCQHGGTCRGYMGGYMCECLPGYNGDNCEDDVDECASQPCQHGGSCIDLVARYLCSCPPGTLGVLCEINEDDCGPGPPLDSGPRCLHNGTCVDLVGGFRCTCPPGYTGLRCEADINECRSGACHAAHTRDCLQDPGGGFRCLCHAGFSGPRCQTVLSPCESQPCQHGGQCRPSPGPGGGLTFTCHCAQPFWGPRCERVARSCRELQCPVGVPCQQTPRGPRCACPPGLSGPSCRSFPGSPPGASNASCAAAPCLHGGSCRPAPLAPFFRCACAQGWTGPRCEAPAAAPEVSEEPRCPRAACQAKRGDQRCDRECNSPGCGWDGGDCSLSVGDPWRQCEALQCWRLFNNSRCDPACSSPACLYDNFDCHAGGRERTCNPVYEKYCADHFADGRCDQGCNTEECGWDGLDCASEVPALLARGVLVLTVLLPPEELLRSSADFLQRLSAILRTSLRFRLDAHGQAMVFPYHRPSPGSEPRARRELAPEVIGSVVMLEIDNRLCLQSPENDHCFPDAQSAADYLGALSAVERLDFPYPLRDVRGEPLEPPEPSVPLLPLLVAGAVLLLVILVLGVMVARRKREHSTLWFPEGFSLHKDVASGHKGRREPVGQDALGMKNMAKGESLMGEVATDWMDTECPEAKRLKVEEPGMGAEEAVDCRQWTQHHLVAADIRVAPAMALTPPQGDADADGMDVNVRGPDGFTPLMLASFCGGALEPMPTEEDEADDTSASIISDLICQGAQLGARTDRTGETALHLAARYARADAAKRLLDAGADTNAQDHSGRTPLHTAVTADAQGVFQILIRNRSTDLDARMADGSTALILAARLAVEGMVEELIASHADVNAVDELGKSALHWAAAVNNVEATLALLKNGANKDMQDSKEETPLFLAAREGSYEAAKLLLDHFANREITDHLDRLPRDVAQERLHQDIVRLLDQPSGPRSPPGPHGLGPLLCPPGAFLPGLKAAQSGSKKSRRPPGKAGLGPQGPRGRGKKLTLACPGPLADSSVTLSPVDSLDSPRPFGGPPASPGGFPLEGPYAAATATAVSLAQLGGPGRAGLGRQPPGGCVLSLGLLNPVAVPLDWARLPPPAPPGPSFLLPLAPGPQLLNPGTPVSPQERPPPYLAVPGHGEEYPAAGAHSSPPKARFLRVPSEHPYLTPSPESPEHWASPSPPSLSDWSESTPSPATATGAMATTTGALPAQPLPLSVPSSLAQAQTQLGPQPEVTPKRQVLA
Chain of Follistatin-related protein 3 (Homo sapiens) (O95633 whole entry, looked up): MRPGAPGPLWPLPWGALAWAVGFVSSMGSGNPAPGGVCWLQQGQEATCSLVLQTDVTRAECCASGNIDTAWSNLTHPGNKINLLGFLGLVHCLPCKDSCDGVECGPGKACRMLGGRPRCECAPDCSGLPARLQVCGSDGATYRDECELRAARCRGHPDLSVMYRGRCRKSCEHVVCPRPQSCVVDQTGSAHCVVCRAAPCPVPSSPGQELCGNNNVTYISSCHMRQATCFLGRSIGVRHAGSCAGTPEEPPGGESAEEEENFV
Chain of Epidermal growth factor receptor (Homo sapiens) (P00533 whole entry, looked up): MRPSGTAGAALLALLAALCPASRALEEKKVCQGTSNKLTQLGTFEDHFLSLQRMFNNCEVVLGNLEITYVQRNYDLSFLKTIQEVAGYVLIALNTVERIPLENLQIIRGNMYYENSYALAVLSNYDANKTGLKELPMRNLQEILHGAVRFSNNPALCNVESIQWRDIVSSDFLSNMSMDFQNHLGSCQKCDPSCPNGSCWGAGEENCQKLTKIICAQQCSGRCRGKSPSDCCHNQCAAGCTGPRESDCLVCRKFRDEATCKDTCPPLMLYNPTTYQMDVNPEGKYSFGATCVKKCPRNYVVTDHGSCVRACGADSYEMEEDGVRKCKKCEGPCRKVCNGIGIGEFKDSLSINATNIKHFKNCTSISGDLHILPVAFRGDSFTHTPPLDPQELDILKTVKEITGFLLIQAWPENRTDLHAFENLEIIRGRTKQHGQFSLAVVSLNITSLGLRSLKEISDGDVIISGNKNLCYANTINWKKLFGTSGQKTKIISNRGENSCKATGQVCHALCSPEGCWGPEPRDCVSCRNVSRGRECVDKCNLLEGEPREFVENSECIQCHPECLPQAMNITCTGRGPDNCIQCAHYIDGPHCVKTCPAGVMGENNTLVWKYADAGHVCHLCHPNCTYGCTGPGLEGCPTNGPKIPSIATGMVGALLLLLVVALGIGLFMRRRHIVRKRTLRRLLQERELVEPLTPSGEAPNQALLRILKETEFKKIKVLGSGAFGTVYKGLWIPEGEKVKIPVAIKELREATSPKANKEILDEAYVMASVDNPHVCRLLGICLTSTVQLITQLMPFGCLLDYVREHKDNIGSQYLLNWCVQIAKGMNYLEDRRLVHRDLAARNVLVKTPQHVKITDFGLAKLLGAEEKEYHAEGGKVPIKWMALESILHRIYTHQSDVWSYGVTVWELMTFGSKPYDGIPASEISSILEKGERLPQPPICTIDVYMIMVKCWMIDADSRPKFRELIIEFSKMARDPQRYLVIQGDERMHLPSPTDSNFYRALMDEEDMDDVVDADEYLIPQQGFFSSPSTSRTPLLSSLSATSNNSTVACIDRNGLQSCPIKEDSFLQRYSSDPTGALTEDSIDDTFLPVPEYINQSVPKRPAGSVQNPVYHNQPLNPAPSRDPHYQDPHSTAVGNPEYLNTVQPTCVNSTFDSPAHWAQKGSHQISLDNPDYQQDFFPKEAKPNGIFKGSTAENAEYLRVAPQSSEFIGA
Chain of Dickkopf-related protein 1 (Homo sapiens) (O94907 whole entry, looked up): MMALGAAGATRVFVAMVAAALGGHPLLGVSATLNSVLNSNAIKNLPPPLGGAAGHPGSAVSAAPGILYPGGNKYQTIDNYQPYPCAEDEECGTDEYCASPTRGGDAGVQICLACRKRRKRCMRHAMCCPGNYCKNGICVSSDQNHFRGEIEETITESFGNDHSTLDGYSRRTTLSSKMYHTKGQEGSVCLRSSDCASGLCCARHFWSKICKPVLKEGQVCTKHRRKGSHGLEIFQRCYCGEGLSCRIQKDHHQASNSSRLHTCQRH
Chain of Torsin-1A-interacting protein 2 (Homo sapiens) (Q8NFQ8 whole entry, looked up): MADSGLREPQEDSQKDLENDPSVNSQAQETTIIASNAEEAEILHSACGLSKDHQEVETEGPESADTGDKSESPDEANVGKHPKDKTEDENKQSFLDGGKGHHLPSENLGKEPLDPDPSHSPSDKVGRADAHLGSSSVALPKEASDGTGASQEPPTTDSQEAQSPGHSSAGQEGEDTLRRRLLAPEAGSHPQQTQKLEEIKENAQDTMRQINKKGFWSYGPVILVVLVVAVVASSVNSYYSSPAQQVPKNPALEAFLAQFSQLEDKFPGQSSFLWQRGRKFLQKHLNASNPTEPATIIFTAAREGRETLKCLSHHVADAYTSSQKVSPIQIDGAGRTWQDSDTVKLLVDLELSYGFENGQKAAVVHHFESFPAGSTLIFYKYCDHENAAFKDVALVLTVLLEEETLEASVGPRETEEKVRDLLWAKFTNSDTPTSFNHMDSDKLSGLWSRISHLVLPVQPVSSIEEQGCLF
Chain of Fibroblast growth factor 10 (Homo sapiens) (O15520 whole entry, looked up): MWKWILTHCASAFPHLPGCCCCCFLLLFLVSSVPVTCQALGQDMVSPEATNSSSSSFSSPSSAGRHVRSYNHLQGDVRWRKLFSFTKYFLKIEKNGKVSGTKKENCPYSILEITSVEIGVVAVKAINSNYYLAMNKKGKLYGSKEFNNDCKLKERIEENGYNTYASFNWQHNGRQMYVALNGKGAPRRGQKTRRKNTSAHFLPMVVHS

With `COC(=O)[C@@]1(Cc2ccc(OC)cc2)[C@H]2c3cc(C(=O)N(C)C)n(Cc4ccc(OC(F)(F)F)cc4)c3C[C@H]2CN1C(=O)c1ccccc1`, the composite z-score in [1] was -0.708; in assay [5], 3.39; in [7], 0.106; in assay [8], -0.588; in assay [9] it was -0.354; in assay [10], 0.0139. Besides, the composite z-score in assay [11] is 0.518; in assay [12], 0.34; in assay [13] it was 1.15; in [15], -0.19; in assay [16], -0.448; in assay [17], -0.274. Further, the composite z-score in assay [18] was -0.558; in [19] it was -0.995; in [20] it was 0.771. For the same compound, the z-score in assay [2] was 0.461 (inactive); in assay [3] it was 1.08 (inactive); in [4], 0.649 (inactive); in [6], -1.08 (inactive); in assay [14] it was 1.32 (inactive).
Turning to `CCCCC=C[C@@H](NC(=O)OCc1ccccc1Cl)c1ccccc1`, the composite z-score turned out to be 1.48 in [1]; 2.9 in assay [5]; 1.09 in assay [7]; 1.34 in assay [8]; 1.02 in [9]; 0.98 in [10]. In addition, the composite z-score in assay [11] turned out to be 0.732; in assay [12], 1.53; in assay [13], 1.09; in assay [15], 0.431; in assay [16], 1.29; in assay [17] it was 0.566. The figures for the composite z-score in [18], in assay [19] and in [20] were 1.19, -0.193 and 0.709, respectively. In addition, the z-score was 0.952 (inactive) in assay [2]; 1.18 (inactive) in assay [3]; 2.28 (inactive) in [4]; -1.48 (inactive) in assay [6]; 0.233 (inactive) in assay [14].
Turning to `C=CCN1Cc2ccccc2[C@@H]2OC(c3ccc(OCCCO)cc3)=N[C@]2(CC=C)C1=O`, the composite z-score worked out at 1.57 in assay [1]; 3.15 in [5]; 0.188 in assay [7]; 1.84 in [8]; 1.03 in assay [9]; 0.434 in assay [10]. For the same compound, the composite z-score amounted to 1.5 in assay [11]; 2.15 in assay [12]; 1.07 in assay [13]; 0.862 in assay [15]; 1.22 in [16]; 0.724 in assay [17]. The composite z-score is 1.48 in assay [18], 1.33 in [19] and 1.68 in [20]. Besides, the z-score was -0.98 (inactive) in [2]; -2.8 (inactive) in assay [3]; -0.926 (inactive) in assay [4]; 0.924 (inactive) in assay [6]; -1.25 (inactive) in assay [14].
Consider `CC1CC/C=C\[C@H]2OC34C=CCN(c5ccc6ccccc6c5)C(=O)[C@H]3N(CCCO)C(=O)[C@@H]4C2C(=O)O1` (stereo not given in full), for which the composite z-score was -0.131 in assay [1]; -0.546 in [5]; -0.136 in [7]; -1.32 in assay [8]; -0.562 in assay [9]; -0.193 in [10]. Also, the composite z-score was 0.0565 in assay [11]; -0.179 in assay [12]; 1.07 in [13]; -1.32 in assay [15]; -0.592 in assay [16]; -1.2 in assay [17]. Moreover, the figures for the composite z-score in assay [18], in assay [19] and in assay [20] were -0.912, -2.16 and -0.223, respectively. For the same compound, the z-score was 0.116 (inactive) in [2]; 0.398 (inactive) in assay [3]; 0.799 (inactive) in assay [4]; -0.696 (inactive) in [6]; 0.738 (inactive) in [14].
As to `O=C1N(Cc2ccccc2)c2ccccc2C[C@]12N=C(c1ccc(OCCCO)cc1)O[C@@H]2c1ccccc1`, the composite z-score in [1] was 1.21; in [5] it was 2.42; in assay [7] it was 0.102; in assay [8] it was 0.885; in [9] it was 1.03; in [10] it was -0.0549. The composite z-score worked out at 0.25 in assay [11]; 0.035 in assay [12]; 0.333 in assay [13]; 0.796 in assay [15]; 0.914 in [16]; 0.498 in assay [17]. Moreover, the results for the composite z-score in assay [18], in assay [19] and in [20] were 0.935, 0.271 and 0.736, respectively. The z-score in [2] was 1.1 (inactive); in [3] it was 0.6 (inactive); in assay [4], 5.61 (inactive); in assay [6] it was 0.316 (inactive); in assay [14] it was 0.214 (inactive).

Source of the values: PubChem BioAssay.
